The structures appear in SMILES notation. Values without a mark were called inactive. Records with an inconclusive call do not appear. Active and inactive are the calls of the source. Unless noted, calls come from the whole dose curve; as a rule, active = well fitted curve in the direction sought with a large enough effect; inconclusive = small, poorly fitted or top-dose-only effect, or another doubt; inactive = no such curve, though single readings can be large; an effect the other way counts as inactive or inconclusive.

A short description of experiment [1]: Cell Viability qHTS for small molecule stabilizers of the endoplasmic reticulum resident proteome (AID 1508629).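 For max response: human SH-SY5Y neuroblastoma cells carrying the GLuc-SERCaMP reporter; % is set by controls: 0 for no effect and ±100 for the full control effect.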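 Note: compound exposure about 46 h in total before the viability read.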 Note: potency is the fitted concentration of half-maximal effect. The note with it: cell viability counter-screen, 100 nM thapsigargin for final 4 h. On the technique in general: qHTS replaces the single test concentration by a dilution series.
Experiment [2] concerns the target Endonuclease 4 (Escherichia coli (strain K12)) (UniProt P0A6C1). The experiment is described as follows: Counterscreen for APE1 Inhibitors: qHTS Validation Assay for Inhibitors of Endonuclease IV (AID 1708). Note: % is set by controls: 0 for no effect and ±100 for the full control effect. To be noted: E. coli endonuclease IV, DNA cleavage fluorescence; series mostly up to 57.1 µM. A digest of the protocol:
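The reaction buffer contained 50 mM Tris-HCl pH 7.5, 50 mM NaCl, 2 mM MgCl2, 1 mM DTT and 0.01% Tween-20. Incision of a 50 nM fluorophore/quencher THF substrate by 2 nM enzyme was measured kinetically.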
On the technique in general: Counterscreens check selectivity or assay interference.

The nature of experiment [3]: qHTS for differential inhibitors of proliferation of Plasmodium falciparum line 3D7 (AID 1876). Note: potency is the fitted concentration of half-maximal effect. The note with it: P. falciparum 3D7 proliferation inhibition; series mostly up to 28.7 µM.
The nature of experiment [4]: qHTS Assay for Modulators of Human Peripheral Myelin Protein 22 (PMP22) Expression/Activity (AID 1967; active = well fitted curve in the direction sought with a large enough effect in the signal ratio; the % refers to the signal ratio;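 note: 0% = untreated cells and 100% end not stated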). To be noted: Cell-based PMP22 reporter, dual-color luciferase ratio, mouse Pmp22 promoter in mouse Schwann cells; series mostly up to 115 µM. A digest of the protocol:
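Mouse MSC80 Schwann line, Pmp22 promoter–CBG68 reporter, EF-alpha–CBR internal control. 24h compound exposure, 37 °C/5% CO2, DMEM + 10% FBS. Readout: corrected green/red luminescence ratio, normalized to untreated cells; concentration-response curves fitted and classified.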

A short description of experiment [5]: Validation screen for inhibitors of Lassa infection (AID 463096; calls by dose curve; note: % is set by controls: 0 for no effect and ±100 for the full control effect). The note with it: Lassa virus infection, cell-based; series mostly up to 46.1 µM.
Experiment [6] is described as follows: Validation screen for small molecules that induce DNA re-replication in MCF 10A normal breast cells (AID 463097). Note: 0% is about no effect; nearly all actives have a fitted effect of over 60% in size. The note with it: MCF 10A cells, DNA re-replication phenotype imaging; series mostly up to 46.1 µM. A digest of the protocol: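 250 MCF 10A cells/well; compound pin-transferred; 48 hr, 37 C, 5% CO2; Hoechst 40 min; imaged 405/500-530 nm. Hits = more high-intensity nuclei.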

Experiment [7] concerns the target Voltage-gated inwardly rectifying potassium channel KCNH2 (Homo sapiens) (UniProt Q12809). The experiment is described as follows: qHTS Assay for Small Molecule Inhibitors of the Human hERG Channel Activity (AID 588834).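 Note: top concentration of the series differs between compounds; % is set by controls: 0 for no effect and ±100 for the full control effect; lower thallium flux fluorescence means stronger hERG block; nearly all actives have a fitted effect of over 50% in size.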 The note with it: U2OS BacMam hERG, FluxOR thallium flux fluorescence; series mostly up to 46.1 µM. A digest of the protocol: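 Thallium-flux (FluxOR) read-out on FDSS: fluorescence read 10 s before and 2 min after stimulation buffer. hERG-BacMam-transduced U2OS cells, compound exposure about 10 min. AC50 by standard Hill equation.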

A short description of experiment [8]: qHTS for differential inhibitors of proliferation of Plasmodium falciparum line D10 (AID 1877).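 Note: parasites grown with compound for 72 h before DNA staining; plate controls were vehicle wells for no effect and reference inhibitor wells for full effect.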 To be noted: series mostly up to 28.7 µM.
Experiment [9] can be described thus: qHTS for differential inhibitors of proliferation of Plasmodium falciparum line Dd2 (AID 1882).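 Note: compound exposure of 72 h on infected erythrocytes; plate controls were DMSO vehicle for no effect and 0.29 µM artemisinin for full effect; nearly all actives have a fitted effect of over 65% in size.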 The note with it: Potency: Plasmodium falciparum Dd2 proliferation inhibition; series mostly up to 28.7 µM. A digest of the protocol:
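RBC culture, 0.3% parasitemia / 2.5% Hct final; cpd added by pin tool in DMSO; 72 h, 37 C, 5% CO2; lysis buffer + SYBR Green I, o/n RT dark; FI 485/535; norm. to artemisinin 0.29 uM and DMSO.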

Experiment [10] in a line: Quantitative high throughput screen for delayed death inhibitors of the malarial parasite plastid, 96 hour incubation (AID 488745). Note: % is set by controls: 0 for no effect and ±100 for the full control effect; nearly all actives have a fitted effect of over 70% in size. To be noted: Plasmodium falciparum growth; series mostly up to 28.7 µM. A digest of the protocol: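 Two-generation (96 h) exposure of luciferase-reporter P. falciparum in erythrocytes, 2% hematocrit, 0.1% parasitemia final, 37 C, 5% CO2, RPMI 1640 with 0.5% Albumax. Growth inhibition scored by reduced luminescence.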

A short description of experiment [11]: Quantitative high throughput screen for delayed death inhibitors of the malarial parasite plastid, 48 hour incubation (AID 488752). Note: % is set by controls: 0 for no effect and ±100 for the full control effect; nearly all actives have a fitted effect of over 65% in size. The note with it: Plasmodium falciparum growth; series mostly up to 28.7 µM. A digest of the protocol:
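Cultures: infected erythrocytes at final 2% hematocrit and 0.1% parasitemia in Albumax-supplemented RPMI. Parasites express integrated firefly luciferase. Incubation with compound lasts 48 h before luminescent detection of remaining reporter activity.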

Experiment [12] in a line: qHTS Assay for Identification of Small Molecule Antagonists for NFkB Signaling Pathway (AID 895; active = well fitted inhibition curve with a large enough effect in the signal ratio, with a control signal flat, not every such curve was filed as active; the % refers to the signal ratio; note: % is set by controls: 0 for no effect and ±100 for the full control effect). The note with it: NFkB beta-lactamase reporter cells, FRET ratio 460/530; series mostly up to 38.3 µM. A digest of the protocol:
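Beta-lactamase reporter read-out (460 and 530 nm emission ratio, 405 nm excitation, 2 hrs substrate loading RT) after 5 hr stimulation with 10 pM TNF alpha in compound-treated NFkB-bla ME-180 cells in low-serum medium.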

A short description of experiment [13]: qHTS Assay for Identification of Small Molecule Agonists for Hypoxia Response Element Signaling Pathway (AID 914; active = well fitted activation curve with a large enough effect in the signal ratio, with a control signal flat, not every such curve was filed as active; the % refers to the signal ratio; note: % of control where 0% means no effect). To be noted: ME-180 HRE-bla reporter, beta-lactamase ratio, CoCl2, 17 h; activation: active compounds read high. A digest of the protocol: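 ME-180 cells carrying an HRE-driven beta-lactamase reporter were treated with compounds in a titration series plus an EC50 level of CoCl2 for 17 h at 37 degrees Celsius; CCF4 readout as the 460nm/530nm ratio gave AC50 values.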

The target in experiment [14] is Cytochrome P450 3A4 (Homo sapiens) (UniProt P08684). Briefly: qHTS Assay for Inhibitors and Substrates of Cytochrome P450 3A4 (AID 884). Note: % is set by controls: 0 for no effect and ±100 for the full control effect; nearly all actives have a fitted effect of over 50% in size. To be noted: recombinant CYP3A4, Luciferin-PPXE luminescence; series mostly up to 57.1 µM. A digest of the protocol:
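Luminescent readout of luciferin produced by CYP3A4 (20 nM) dealkylation of Luciferin-PPXE, 25 uM (its KM). NADPH-driven reaction ran 60 min at RT after 10 min compound preincubation; data scaled to 57 uM ketoconazole as 100% inhibition.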

The nature of experiment [15]: Confirmation and Secondary Assay for Modulators of Hemoglobin Beta Chain Splicing at IVS2 654 locus (AID 910).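 Note: HeLa cells stably carrying EGFP split by mutant beta-globin IVS2-654 intron; per-well total GFP intensity by laser scanning cytometry after 2-day treatment; % of control where 0% means no effect.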 To be noted: HeLa EGFP-654 splicing reporter, GFP fluorescence, 48 h; series mostly up to 46.1 µM. A digest of the protocol: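 Readout: per-well total peak green fluorescence (488 nm ex, 500–520 nm em) from objects 5–250 µm, reflecting correct splicing of an EGFP-654 reporter. Compounds were applied for 2 days at 37 °C to overnight-plated HeLa EGFP-654 cells; controls were DMSO and 500 nM IVS2-654 PNA.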

A short description of experiment [16]: Confirmation and Secondary Assay for Modulators of Hemoglobin Beta Chain Splicing at IVS2 705 locus (AID 930). Note: % of control where 0% means no effect. The note with it: HeLa EGFP-705 splicing reporter, GFP fluorescence, 48 h; series mostly up to 46.1 µM. A digest of the protocol: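 HeLa cells stably carrying EGFP interrupted by mutant beta-globin IVS2-705 intron (CMV-driven) were seeded at 500 cells/well, treated next day with compound for 2 days at 37C; corrected splicing restores EGFP, read as total peak GFP intensity per well.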

Experiment [17] concerns the target Cytochrome P450 2C9 (Homo sapiens) (UniProt P11712). Briefly: qHTS Assay for Inhibitors and Substrates of Cytochrome P450 2C9 (AID 883). Note: % is set by controls: 0 for no effect and ±100 for the full control effect; nearly all actives have a fitted effect of over 60% in size. To be noted: recombinant CYP2C9, luciferin-H luminescence, 60 min; series mostly up to 57.1 µM. A digest of the protocol:
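Inhibition of CYP2C9 is scored as loss of luminescence, with 57uM sulphaphenazole defining 100% inhibition. Substrate Luciferin-H is used at 100uM, equal to its KM; enzyme at 10nM in 25mM KPO4, 60 min at 37C with NADPH regeneration.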

Experiment [18] has as its target Rap guanine nucleotide exchange factor 3 (Homo sapiens) (UniProt O95398). Briefly: Confirmatory qHTS for agonist of cAMP-regulated guanine nucleotide exchange factor 3 (EPAC1) (AID 1645881).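 Note: EPAC1 catalysed release of BODIPY-GDP from Rap1B seen as fluorescence loss; nearly all actives have a fitted effect of over 75% in size.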 The note with it: EPAC1 Rap1B BODIPY-GDP exchange fluorescence, 100% = cAMP control response; series mostly up to 154 µM.
For experiment [19], the target named is Rap guanine nucleotide exchange factor 4 (Homo sapiens) (UniProt Q8WZA2). Briefly: Confirmatory qHTS for agonist of cAMP-regulated guanine nucleotide exchange factor 4 (EPAC2) (AID 1645884).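 Note: nucleotide exchange releases bodipy-GDP from Rap1 and this lowers its fluorescence; % is set by controls: 0 for no effect and ±100 for the full control effect; nearly all actives have a fitted effect of over 65% in size.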 The note with it: EPAC2 GEF activity, Rap1B-BODIPY-GDP fluorescence, percent relative to cAMP agonist control; series mostly up to 154 µM.
The nature of experiment [20]: qHTS Assay for Identification of Small Molecule Antagonists for Thrombopoietin (TPO) Signaling Pathway (AID 918). Note: potency is the fitted concentration of half-maximal effect; nearly all actives have a fitted effect of over 60% in size. The note with it: TPO-dependent cell signaling reporter, antagonist mode. A digest of the protocol:
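Antagonist mode at EC50 TPO (26 pM) in IL-3-free medium; murine Ba/F3 cells with human TPO receptor and GPIIb-promoter luciferase, 24 hrs at 37 C before luminescent detection.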

Sequence of Voltage-gated inwardly rectifying potassium channel KCNH2 (Homo sapiens) (Q12809 whole entry, looked up): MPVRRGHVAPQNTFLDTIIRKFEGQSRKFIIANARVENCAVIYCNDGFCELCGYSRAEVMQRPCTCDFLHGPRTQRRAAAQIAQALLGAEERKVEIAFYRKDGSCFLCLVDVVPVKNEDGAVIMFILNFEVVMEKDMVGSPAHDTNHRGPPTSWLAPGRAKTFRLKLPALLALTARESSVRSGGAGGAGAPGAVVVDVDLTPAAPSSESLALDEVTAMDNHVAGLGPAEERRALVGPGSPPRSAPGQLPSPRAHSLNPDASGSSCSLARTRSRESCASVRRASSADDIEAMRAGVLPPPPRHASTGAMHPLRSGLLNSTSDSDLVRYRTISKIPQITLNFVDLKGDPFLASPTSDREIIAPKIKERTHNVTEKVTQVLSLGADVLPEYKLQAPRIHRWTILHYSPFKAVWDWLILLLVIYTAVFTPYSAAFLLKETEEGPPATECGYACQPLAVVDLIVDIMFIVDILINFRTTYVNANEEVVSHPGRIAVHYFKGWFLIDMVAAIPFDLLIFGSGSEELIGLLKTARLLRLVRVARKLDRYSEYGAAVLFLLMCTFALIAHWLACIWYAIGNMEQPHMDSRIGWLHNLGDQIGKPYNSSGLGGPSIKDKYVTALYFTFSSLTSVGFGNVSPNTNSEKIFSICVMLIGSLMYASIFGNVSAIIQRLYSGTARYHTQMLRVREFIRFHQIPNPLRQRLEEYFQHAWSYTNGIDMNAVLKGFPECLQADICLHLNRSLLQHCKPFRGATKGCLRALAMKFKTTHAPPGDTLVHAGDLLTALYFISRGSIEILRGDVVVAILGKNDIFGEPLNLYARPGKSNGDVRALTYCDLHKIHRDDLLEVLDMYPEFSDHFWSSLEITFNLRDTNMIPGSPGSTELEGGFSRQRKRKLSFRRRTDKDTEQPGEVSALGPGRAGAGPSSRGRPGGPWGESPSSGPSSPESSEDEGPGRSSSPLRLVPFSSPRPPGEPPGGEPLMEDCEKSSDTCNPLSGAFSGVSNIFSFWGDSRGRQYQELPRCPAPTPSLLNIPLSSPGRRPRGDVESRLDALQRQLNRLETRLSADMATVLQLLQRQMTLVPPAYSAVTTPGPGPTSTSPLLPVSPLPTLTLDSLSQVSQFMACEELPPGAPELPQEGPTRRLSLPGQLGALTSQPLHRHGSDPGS
Sequence of Cytochrome P450 3A4 (Homo sapiens) (P08684 whole entry, looked up): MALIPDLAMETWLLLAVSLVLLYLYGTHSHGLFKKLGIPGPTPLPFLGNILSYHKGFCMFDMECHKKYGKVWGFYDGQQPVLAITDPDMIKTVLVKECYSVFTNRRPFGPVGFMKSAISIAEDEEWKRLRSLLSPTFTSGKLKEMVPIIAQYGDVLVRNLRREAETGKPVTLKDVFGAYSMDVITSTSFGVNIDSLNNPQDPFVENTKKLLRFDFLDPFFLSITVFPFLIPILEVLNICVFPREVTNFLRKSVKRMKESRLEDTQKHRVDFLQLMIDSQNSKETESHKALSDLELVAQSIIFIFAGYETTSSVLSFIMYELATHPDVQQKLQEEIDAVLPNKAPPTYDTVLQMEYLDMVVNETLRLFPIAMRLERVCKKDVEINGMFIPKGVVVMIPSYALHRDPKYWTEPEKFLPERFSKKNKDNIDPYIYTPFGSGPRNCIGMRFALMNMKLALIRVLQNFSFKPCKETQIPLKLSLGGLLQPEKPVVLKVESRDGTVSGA
Sequence of Cytochrome P450 2C9 (Homo sapiens) (P11712 whole entry, looked up): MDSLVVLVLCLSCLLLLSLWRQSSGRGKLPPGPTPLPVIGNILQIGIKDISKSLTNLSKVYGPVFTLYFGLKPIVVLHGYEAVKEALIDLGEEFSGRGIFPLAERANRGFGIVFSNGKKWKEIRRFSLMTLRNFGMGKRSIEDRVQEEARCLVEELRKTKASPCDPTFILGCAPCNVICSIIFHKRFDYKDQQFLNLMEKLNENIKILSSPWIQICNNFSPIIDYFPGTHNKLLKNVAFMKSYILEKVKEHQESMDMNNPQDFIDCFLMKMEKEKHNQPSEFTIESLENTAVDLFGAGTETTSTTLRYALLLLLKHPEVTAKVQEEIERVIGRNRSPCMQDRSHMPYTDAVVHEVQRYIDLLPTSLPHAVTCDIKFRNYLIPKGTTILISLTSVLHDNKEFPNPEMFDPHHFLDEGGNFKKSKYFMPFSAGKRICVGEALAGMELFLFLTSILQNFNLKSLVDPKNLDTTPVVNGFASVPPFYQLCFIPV
Sequence of Rap guanine nucleotide exchange factor 4 (Homo sapiens) (Q8WZA2 whole entry, looked up): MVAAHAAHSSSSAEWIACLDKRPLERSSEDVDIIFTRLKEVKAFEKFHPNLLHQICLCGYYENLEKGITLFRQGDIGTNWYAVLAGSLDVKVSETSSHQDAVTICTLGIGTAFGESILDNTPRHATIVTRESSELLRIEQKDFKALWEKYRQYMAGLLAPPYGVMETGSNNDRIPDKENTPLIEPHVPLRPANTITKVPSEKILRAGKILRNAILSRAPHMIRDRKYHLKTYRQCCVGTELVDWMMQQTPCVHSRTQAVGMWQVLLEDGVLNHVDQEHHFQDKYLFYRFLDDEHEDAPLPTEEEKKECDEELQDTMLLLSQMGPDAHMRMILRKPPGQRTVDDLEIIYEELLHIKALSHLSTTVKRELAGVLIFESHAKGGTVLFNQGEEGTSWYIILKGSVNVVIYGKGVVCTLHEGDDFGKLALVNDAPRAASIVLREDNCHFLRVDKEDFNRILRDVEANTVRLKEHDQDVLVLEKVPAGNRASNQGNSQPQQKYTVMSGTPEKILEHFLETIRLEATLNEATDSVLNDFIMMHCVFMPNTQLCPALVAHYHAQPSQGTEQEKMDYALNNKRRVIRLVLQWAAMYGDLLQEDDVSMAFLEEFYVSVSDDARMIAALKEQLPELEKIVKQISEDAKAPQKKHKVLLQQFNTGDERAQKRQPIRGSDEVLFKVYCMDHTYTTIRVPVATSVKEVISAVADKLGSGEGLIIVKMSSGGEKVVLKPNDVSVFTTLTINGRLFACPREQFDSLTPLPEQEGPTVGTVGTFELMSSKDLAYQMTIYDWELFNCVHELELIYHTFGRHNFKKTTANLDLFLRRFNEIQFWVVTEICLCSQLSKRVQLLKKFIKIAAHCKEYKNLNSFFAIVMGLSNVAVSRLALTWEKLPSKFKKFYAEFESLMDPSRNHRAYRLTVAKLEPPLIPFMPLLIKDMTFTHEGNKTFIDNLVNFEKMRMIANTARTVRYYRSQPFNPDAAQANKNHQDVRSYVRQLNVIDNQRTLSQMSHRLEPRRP
Sequence of Rap guanine nucleotide exchange factor 3 (Homo sapiens) (O95398 whole entry, looked up): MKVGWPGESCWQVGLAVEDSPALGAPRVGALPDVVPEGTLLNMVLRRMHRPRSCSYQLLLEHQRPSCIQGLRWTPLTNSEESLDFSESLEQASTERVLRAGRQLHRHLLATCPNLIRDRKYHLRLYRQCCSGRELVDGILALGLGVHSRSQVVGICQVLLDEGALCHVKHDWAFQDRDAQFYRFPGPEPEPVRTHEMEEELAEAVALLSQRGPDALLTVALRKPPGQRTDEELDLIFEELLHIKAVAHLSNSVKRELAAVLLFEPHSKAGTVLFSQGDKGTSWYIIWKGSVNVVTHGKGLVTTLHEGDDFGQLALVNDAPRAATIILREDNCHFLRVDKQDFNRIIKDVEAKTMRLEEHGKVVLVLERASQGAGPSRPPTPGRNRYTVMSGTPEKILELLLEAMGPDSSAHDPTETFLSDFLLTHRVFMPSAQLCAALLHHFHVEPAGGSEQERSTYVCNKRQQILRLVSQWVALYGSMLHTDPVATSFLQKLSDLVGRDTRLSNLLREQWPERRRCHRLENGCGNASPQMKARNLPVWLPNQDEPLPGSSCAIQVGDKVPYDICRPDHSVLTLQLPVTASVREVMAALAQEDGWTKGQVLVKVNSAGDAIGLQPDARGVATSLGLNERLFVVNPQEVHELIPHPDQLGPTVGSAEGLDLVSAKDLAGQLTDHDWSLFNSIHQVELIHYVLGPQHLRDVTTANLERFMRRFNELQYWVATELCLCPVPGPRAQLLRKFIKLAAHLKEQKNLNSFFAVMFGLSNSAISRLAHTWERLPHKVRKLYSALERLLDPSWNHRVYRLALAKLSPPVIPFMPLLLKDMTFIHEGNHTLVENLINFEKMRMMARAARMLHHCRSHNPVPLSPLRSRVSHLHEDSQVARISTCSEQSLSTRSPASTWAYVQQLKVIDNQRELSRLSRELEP

Take `Fc1ccc(C(OCCN2CCN(C/C=C/c3ccccc3)CC2)c2ccc(F)cc2)cc1`: in [1], the Potency was 20 µM (active).

`CC(=O)C1=C(O)[C@@H]2[C@@H]3c4c[nH]c5cccc(c45)C[C@@H]3C(C)(C)N2C1=O`: the max response in experiment [1] was -1.84%.

`CC(O)C(C)OC(=O)[C@@H]1C[C@@H]2c3cccc4c3c(cn4C(C)C)C[C@H]2N(C)C1` (stereo partly drawn): the call in experiment [2] and in experiment [4] was inactive. In addition, the Potency in [3] is 12.6 µM (active). The Potency result in experiment [5], in experiment [6] and in experiment [7] was “inactive” throughout.

As to `N[C@@H](Cn1cc(I)c(=O)[nH]c1=O)C(=O)O`, the Potency result in experiment [3], in experiment [8], in experiment [9], in experiment [5], in [6] and in experiment [10] was “inactive” each time. The Potency result in experiment [11] and in [7] was “inactive” each time. The result in experiment [4] was inactive.

As for `Cc1o[nH]c(=O)c1C[C@H](N)C(=O)O`, the Potency entry in experiment [12] was “inactive”. Moreover, the activation in experiment [13] is 7.13%.

Turning to `CCN1C[C@]2(C)CC[C@H](O)[C@@]34C5C[C@@H]6[C@@H](OC)C[C@@](O)(C5[C@H]6O)[C@@H](CC23)[C@@H]14` (stereo partly drawn), the Potency result in [14] is “inactive”.

With `CP(=O)(O)CCCN`, the Potency result in experiment [12], in [9], in experiment [6], in [11] and in [7] was “inactive” in each case. Moreover, the activation in experiment [13] is 7.54%. For the same compound, the compound was called inactive in [2] and in [4].

Consider `N[C@H](CCP(=O)(O)O)C(=O)O`, for which the Potency entry in [12] was “inactive”.

Regarding `N#CC(C#N)=Cc1ccc([N+](=O)[O-])c(O)c1`, the Potency entry in experiment [12], in experiment [8], in [9], in [5], in experiment [6] and in experiment [10] was “inactive” throughout. The Potency result in experiment [11] and in experiment [7] was “inactive” in each case. Further, the compound was called inactive in experiment [2] and in experiment [4].

On to `c1cncc(C2CCCCN2)c1` (stereo not drawn), for which the Potency entry in [14] and in [15] was “inactive” each time. Also, in experiment [16], the outcome was inactive.

Take `Cc1ccc(C[N+](C)(C)C)o1`: the Potency entry in experiment [15] is “inactive”. In addition, the compound was called inactive in experiment [16].

Turning to `CN1C(=O)CCS(=O)(=O)[C@H]1c1ccc(Cl)cc1`, the Potency result in [17], in experiment [14] and in experiment [15] was “inactive” each time. Further, the compound was called inactive in experiment [16].

For the compound `CCCn1c(C)c(C(=O)c2cccc3ccccc23)c2ccccc21`, the result in experiment [18] and in experiment [19] was inactive.

Regarding `C=CCN1CC[C@@]23c4c5ccc(O)c4O[C@H]2/C(=N\N=C2/CC[C@@]4(O)[C@H]6Cc7ccc(O)c8c7[C@@]4(CCN6CC=C)[C@@H]2O8)CC[C@]3(O)[C@@H]1C5`, in experiment [12], the Potency entry is “inactive”. Moreover, in [13], the activation is 0.657%. In experiment [20], the Potency was 12.6 µM (active).

(Values after PubChem BioAssay (NCATS).)
